Assay results taken from the supplement of paper PMC10849652.
Targets with a hit are over-represented here; the source holds about 7,900 in all. About 0.6% of all pairs of compound and target were hits. Values without a mark were called inactive.

Experiments:
Test in all cases: log2 fold change, soluble protein after heating vs DMSO (PISA); higher = thermal stabilisation; K562 cells, 10 uM, 30 min; active = over 0.2 and 3.5 SD of the protein, either way, in both replicates (recomputed)
IRAK-1-4 Inhibitor I = compound: C1COCCN1CCN2C3=CC=CC=C3N=C2NC(=O)C4=CC(=CC=C4)[N+](=O)[O-] [IRAK-1-4 Inhibitor I]
Procedure, shortened: (§1)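 K562 cells (2×10^6 cells/mL) were treated with 10 μM compound for 30 min, and aliquots were heated for 3 min over 48°C-58°C. Pooled aliquots were extracted in PBS with 0.5% NP-40 at 4°C, and the supernatant after 21,000xg for 90 min was measured by TMTpro 16plex LC-MS/MS with channel sums equalised. Reported thermal stability, relative to control samples and from duplicates, is a log2 fold change.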

ibrutinib = compound: C=CC(=O)N1CCC[C@@H](n2nc(-c3ccc(Oc4ccccc4)cc3)c3c(N)ncnc32)C1 [ibrutinib]
Procedure, shortened: as §1

[1] = compound: CC(=O)c1cnc2ccc(-c3cc(Cl)c(O)c(Cl)c3)nc2c1N[C@H]1CC[C@H](CN(C)C)CC1
Procedure, shortened: as §1

ralimetinib = compound: CC(C)(C)Cn1c(N)nc2ccc(-c3[nH]c(C(C)(C)C)nc3-c3ccc(F)cc3)nc21 [ralimetinib]
Procedure, shortened: as §1

[2] = compound: CC(C)(O)CC(=O)NCCn1ccc2ncnc(Nc3ccc(Oc4cccc(C(F)(F)F)c4)c(Cl)c3)c21
Procedure, shortened: as §1

[3] = compound: CC(C)C1=C2N=C(C=C(N2N=C1)NCC3=CC=CC=C3)NCCCCCCN
Procedure, shortened: as §1

[4] = compound: CC(C)C[C@@H](C=O)NC(=O)[C@H](CC(C)C)NC(=O)[C@H](CC(C)C)NC(=O)OCc1ccccc1
Procedure, shortened: as §1

pinometostat = compound: CC(C)N(C[C@H]1O[C@@H](n2cnc3c(N)ncnc32)[C@H](O)[C@@H]1O)[C@H]1C[C@@H](CCc2nc3cc(C(C)(C)C)ccc3[nH]2)C1 [pinometostat]
Procedure, shortened: as §1

[5] = compound: CC1=C(C(CC(=O)N1)C2=CC=C(C=C2)C(F)(F)F)C(=O)NC3=C(C=C4C(=C3)C=NN4)F
Procedure, shortened: as §1

[6] = compound: CC1=C(C2=C(C=C1)C(=O)C3=CC=CC=C3N2CCCN)C
Procedure, shortened: as §1

UniProt O00217, sequence (O00217 whole entry, looked up): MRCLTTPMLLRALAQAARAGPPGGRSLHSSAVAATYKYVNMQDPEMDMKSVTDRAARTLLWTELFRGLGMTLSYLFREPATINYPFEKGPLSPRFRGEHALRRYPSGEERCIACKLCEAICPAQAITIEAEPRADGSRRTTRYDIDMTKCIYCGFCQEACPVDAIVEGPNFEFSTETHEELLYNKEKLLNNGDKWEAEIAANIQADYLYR
UniProt Q15738, sequence (Q15738 whole entry, looked up): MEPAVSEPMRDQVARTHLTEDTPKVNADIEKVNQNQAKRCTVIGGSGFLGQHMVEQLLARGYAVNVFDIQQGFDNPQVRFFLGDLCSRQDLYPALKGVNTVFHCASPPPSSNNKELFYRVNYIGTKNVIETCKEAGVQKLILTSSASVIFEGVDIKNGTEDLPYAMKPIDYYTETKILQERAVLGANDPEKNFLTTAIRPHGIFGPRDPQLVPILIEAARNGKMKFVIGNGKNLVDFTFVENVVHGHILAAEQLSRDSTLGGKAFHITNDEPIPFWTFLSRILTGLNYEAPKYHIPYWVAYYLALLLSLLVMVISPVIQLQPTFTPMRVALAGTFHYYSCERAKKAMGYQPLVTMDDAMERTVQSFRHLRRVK
UniProt Q14978, sequence (Q14978 whole entry, looked up): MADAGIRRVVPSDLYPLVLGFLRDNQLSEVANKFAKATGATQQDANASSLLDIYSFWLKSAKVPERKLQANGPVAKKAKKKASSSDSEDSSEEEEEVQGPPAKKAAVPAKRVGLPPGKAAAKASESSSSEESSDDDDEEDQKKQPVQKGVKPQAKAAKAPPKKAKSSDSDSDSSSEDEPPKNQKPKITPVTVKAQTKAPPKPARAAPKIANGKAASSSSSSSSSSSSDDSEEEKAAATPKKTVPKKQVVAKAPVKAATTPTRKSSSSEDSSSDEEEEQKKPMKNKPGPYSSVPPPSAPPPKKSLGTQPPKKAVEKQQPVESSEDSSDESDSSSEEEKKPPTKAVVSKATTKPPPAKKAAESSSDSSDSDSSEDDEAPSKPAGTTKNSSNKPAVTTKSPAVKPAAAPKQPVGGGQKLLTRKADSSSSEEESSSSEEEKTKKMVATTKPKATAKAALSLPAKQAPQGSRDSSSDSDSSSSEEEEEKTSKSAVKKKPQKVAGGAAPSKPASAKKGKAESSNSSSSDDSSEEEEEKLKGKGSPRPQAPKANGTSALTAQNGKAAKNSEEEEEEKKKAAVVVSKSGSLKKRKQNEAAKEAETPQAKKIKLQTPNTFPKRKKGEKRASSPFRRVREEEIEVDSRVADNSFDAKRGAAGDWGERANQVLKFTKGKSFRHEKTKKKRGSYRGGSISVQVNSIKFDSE
UniProt Q9BRP4, sequence (Q9BRP4 whole entry, looked up): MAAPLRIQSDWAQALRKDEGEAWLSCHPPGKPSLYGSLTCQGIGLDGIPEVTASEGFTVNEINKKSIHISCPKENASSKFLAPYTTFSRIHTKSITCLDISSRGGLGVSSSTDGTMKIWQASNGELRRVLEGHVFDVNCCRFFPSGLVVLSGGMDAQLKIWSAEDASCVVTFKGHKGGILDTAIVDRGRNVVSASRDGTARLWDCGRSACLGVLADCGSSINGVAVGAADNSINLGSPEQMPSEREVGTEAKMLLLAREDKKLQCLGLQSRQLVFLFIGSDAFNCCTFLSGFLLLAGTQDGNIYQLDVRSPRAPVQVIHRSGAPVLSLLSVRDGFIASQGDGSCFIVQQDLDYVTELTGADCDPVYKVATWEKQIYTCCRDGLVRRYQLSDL
UniProt P43246, sequence (P43246 whole entry, looked up): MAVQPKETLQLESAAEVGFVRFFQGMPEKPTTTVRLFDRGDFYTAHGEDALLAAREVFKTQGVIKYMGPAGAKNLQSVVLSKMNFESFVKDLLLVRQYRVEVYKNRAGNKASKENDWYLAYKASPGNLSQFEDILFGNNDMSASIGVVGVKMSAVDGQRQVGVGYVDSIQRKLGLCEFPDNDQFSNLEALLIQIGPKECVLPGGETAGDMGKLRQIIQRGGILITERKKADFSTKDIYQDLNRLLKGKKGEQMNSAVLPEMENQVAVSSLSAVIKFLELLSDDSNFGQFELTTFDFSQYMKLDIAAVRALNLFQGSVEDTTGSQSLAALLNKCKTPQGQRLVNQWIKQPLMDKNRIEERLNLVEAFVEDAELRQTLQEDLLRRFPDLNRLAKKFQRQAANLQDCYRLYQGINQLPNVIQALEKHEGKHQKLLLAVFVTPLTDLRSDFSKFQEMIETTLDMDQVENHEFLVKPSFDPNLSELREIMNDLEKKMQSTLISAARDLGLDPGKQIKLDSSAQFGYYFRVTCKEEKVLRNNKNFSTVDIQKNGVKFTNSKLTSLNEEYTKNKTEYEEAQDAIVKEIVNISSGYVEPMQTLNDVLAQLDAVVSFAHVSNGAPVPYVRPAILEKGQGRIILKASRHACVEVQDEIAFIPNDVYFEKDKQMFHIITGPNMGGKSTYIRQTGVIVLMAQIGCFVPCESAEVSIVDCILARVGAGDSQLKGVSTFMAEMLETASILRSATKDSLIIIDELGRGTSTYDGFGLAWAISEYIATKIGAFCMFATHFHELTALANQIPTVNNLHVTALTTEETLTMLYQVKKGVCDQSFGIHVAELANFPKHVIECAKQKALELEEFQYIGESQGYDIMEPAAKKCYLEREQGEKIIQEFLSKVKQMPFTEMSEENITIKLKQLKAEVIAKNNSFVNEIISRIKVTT
UniProt Q8NI08, sequence (Q8NI08 whole entry, looked up): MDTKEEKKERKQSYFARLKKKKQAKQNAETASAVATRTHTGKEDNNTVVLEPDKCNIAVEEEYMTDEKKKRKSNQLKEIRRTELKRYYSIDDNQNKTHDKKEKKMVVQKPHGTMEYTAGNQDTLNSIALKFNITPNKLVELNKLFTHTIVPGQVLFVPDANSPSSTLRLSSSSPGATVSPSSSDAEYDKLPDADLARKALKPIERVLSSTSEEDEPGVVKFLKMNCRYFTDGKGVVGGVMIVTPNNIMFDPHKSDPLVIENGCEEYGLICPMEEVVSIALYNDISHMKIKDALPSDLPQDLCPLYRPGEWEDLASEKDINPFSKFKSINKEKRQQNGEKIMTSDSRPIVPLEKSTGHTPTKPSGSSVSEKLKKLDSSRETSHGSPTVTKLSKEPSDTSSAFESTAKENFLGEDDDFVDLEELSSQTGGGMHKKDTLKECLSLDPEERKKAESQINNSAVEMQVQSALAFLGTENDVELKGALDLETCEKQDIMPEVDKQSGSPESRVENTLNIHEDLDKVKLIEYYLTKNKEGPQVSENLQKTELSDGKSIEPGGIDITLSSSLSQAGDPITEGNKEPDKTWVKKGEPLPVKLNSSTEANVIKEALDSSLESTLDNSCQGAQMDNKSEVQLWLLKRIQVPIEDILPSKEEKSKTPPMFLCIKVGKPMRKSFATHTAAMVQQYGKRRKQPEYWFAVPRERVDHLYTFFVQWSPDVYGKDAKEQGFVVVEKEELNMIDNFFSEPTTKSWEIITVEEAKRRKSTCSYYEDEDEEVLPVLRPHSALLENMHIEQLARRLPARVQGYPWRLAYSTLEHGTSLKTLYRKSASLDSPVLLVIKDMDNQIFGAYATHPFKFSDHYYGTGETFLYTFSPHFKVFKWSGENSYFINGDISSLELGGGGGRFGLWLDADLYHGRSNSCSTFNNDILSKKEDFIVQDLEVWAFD
UniProt Q6VY07, sequence (Q6VY07 whole entry, looked up): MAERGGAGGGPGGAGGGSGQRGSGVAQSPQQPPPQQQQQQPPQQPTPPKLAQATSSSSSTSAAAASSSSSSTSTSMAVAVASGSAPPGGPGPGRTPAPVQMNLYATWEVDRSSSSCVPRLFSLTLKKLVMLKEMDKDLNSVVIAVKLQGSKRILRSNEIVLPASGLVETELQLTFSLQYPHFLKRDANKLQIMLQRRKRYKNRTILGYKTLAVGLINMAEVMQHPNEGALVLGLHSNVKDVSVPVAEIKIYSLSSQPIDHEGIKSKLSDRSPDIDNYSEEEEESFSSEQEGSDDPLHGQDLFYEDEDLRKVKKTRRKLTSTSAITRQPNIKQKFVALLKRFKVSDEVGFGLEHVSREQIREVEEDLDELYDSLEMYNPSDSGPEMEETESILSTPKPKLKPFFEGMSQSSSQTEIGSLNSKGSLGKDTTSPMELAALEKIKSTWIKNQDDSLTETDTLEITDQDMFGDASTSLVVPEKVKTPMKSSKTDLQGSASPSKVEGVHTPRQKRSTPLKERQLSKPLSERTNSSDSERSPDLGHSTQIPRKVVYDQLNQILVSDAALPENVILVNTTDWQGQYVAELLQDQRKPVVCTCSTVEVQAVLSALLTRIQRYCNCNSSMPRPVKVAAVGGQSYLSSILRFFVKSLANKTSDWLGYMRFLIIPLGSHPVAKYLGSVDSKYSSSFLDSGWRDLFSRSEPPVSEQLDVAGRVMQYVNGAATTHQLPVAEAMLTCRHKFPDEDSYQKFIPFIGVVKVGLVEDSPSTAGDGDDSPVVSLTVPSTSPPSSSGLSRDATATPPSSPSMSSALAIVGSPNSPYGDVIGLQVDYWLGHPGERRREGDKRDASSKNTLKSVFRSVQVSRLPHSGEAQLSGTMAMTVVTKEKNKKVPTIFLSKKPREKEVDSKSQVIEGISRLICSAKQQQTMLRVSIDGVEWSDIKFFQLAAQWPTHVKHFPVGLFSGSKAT
UniProt Q9H019, sequence (Q9H019 whole entry, looked up): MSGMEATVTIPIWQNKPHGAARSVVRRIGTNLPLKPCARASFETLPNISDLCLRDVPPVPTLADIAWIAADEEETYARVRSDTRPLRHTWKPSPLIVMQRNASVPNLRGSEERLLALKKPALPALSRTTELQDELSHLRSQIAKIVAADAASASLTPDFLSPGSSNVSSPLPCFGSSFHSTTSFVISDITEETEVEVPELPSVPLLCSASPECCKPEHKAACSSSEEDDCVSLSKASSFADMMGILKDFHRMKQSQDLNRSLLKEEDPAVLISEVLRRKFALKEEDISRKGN
UniProt Q9BWT6, sequence (Q9BWT6 whole entry, looked up): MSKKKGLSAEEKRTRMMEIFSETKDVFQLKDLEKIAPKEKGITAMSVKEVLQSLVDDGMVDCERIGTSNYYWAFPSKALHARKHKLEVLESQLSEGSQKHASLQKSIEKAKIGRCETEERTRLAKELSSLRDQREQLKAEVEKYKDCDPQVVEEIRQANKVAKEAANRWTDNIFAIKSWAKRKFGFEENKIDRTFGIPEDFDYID

Target | log2 fold change (IRAK-1-4 Inhibitor I) | log2 fold change (ibrutinib) | log2 fold change [1] | log2 fold change (ralimetinib) | log2 fold change [2] | log2 fold change [3] | log2 fold change [4] | log2 fold change (pinometostat) | log2 fold change [5] | log2 fold change [6]
NAPG (UniProt Q99747) | -0.071 | -0.014 | -0.067 | -0.012 | -0.069 | -0.248 | 0.028 | 0.016 | 0 | 0.016
MRPS18B (UniProt Q9Y676) | -0.026 | 0.103 | -0.096 | -0.022 | -0.025 | -0.043 | 0.137 | -0.005 | 0.056 | -0.068
NIPSNAP2 (UniProt O75323) | 0.018 | 0.115 | -0.084 | -0.054 | 0.049 | 0.014 | -0.015 | -0.034 | 0.002 | 0.031
NHLRC2 (UniProt Q8NBF2) | 0.039 | 0.07 | -0.02 | -0.122 | -0.026 | -0.124 | 0.143 | 0.013 | 0.004 | 0.023
PAAF1 (UniProt Q9BRP4) | 0.037 | -0.003 | -0.029 | 0.001 | 0.007 | 0.037 | -0.28 (active) | -0.026 | 0.008 | 0.027
MRPS10 (UniProt P82664) | -0.024 | 0.02 | -0.065 | -0.031 | 0.01 | -0.027 | 0.066 | 0.045 | 0.041 | -0.28
MTFR1L (UniProt Q9H019) | 0.04 | 0.048 | -0.052 | -0.005 | 0.014 | -0.412 | 0.047 | 0.003 | 0.041 | -0.05
NDUFS7 (UniProt O75251) | 0.045 | -0.04 | -0.016 | -0.1 | -0.1 | -0.086 | 0.05 | -0.03 | -0.005 | 0.043
NAA38 isoform 2 (UniProt Q9BRA0) | 0.047 | -0.021 | -0.034 | 0.02 | -0.095 | -0.397 (active) | -0.001 | 0.035 | 0.051 | -0.01
NSDHL (UniProt Q15738) | 0.004 | 0.193 | -0.049 | -0.01 | 0.173 | -0.084 | -0.024 | -0.078 | -0.021 | 0.056
NCAPG (UniProt Q9BPX3) | -0.092 | -0.033 | 0.084 | 0.038 | -0.126 | -0.197 | -0.005 | -0.003 | -0.011 | 0.016
NCOA7 (UniProt Q8NI08) | 0.017 | -0.056 | -0.075 | 0.052 | -0.005 | -0.088 | 0.072 | 0.019 | -0.033 | -0.009
MRPS31 (UniProt Q92665) | -0.057 | 0.014 | -0.073 | -0.005 | -0.032 | -0.086 | 0.057 | 0.034 | 0.026 | -0.14
NAT14 (UniProt Q8WUY8) | -0.061 | 0.019 | -0.033 | -0.028 | -0.257 | -0.185 | 0.027 | -0.074 | 0.022 | -0.187
NOLC1 isoform 2 (UniProt Q14978) | -0.057 | -0.089 | -0.305 (active) | 0.041 | 0.021 | -0.015 | -0.086 | -0.011 | -0.023 | -1.4 (active)
OSTC (UniProt Q9NRP0) | -0.002 | -0.013 | -0.022 | 0.004 | -0.055 | -0.377 (active) | -0.046 | -0.023 | -0.031 | 0.119

Target | log2 fold change (IRAK-1-4 Inhibitor I) | log2 fold change (ibrutinib) | log2 fold change [1] | log2 fold change (ralimetinib) | log2 fold change [2] | log2 fold change [3] | log2 fold change [4] | log2 fold change (pinometostat) | log2 fold change [5] | log2 fold change [6]
NEMP1 (UniProt O14524) | 0.003 | -0.01 | -0.081 | -0.03 | -0.023 | -0.508 (active) | 0.08 | 0.009 | 0.099 | -0.119
NCL (UniProt P19338) | -0.144 | 0.034 | 0.118 | 0.166 | 0.119 | 0.07 | 0.121 | 0.4 | 0.039 | -0.891 (active)
NUP85 (UniProt Q9BW27) | -0.011 | -0.027 | -0.058 | -0.036 | -0.013 | -0.048 | -0.026 | -0.033 | 0.04 | 0.015
MND1 (UniProt Q9BWT6) | -0.022 | 0.069 | -0.053 | 0.052 | 0.008 | -0.182 | 0.173 | 0.076 | 0.058 | 0.043
MRPS33 (UniProt Q9Y291) | -0.006 | 0.022 | -0.004 | -0.038 | -0.069 | -0.034 | 0.122 | 0.096 | 0.096 | -0.158
MSH2 (UniProt P43246) | -0.024 | -0.066 | 0.018 | -0.031 | -0.041 | -0.019 | 0.023 | -0.023 | -0.015 | 0.357 (active)
MLX (UniProt Q9UH92) | -0.033 | -0.058 | -0.132 | 0.077 | -0.163 | -0.236 | 0.14 | 0.016 | 0.043 | -0.008
OGFR (UniProt Q9NZT2) | -0.023 | 0.001 | -0.235 | -0.014 | 0.109 | -0.028 | -0.008 | 0.149 | 0.036 | 0.044
MPHOSPH10 (UniProt O00566) | -0.215 | -0.022 | -0.064 | 0.144 | 0.089 | -0.071 | 0.053 | 0.113 | 0.021 | -0.56
NDUFS8 (UniProt O00217) | 0.087 | 0.034 | -0.02 | -0.083 | -0.099 | -0.145 | 0.017 | 0.005 | 0.034 | 0.075
NCOR1 (UniProt O75376) | 0.052 | 0.078 | -0.46 (active) | 0.01 | 0.011 | 0.055 | 0.022 | 0.05 | -0.084 | 0.093
NOSIP (UniProt Q9Y314) | -0.401 | -0.032 | -0.033 | -0.065 | -0.135 | -0.106 | -0.039 | 0.085 | -0.143 | 0.186
NKAP (UniProt Q8N5F7) | 0 | 0.004 | -0.218 | 0.033 | 0.105 | -0.123 | 0.103 | 0.032 | 0.165 | -0.022
MT-ND1 (UniProt P03886) | 0.104 | -0.009 | -0.072 | 0.071 | -0.142 | -0.142 | -0.102 | -0.092 | -0.115 | 0.119
NAA11 (UniProt Q9BSU3) | 0.035 | 0.049 | -0.102 | -0.024 | -0.042 | -0.075 | 0.072 | -0.131 | -0.007 | 0
PACS1 (UniProt Q6VY07) | -0.002 | -0.016 | -0.297 (active) | -0.024 | -0.014 | -0.011 | 0 | -0.029 | -0.098 | -0.007
